Bioassay records from PubChem BioAssay.
Compounds with a hit are over-represented: about 2.1% of the library has one in this group of screens.
rRNA inh HTS – reduced GFP signal of wild-type E. coli, primary screen, bacterial rRNA inhibitor project, GFP/RFP fluorescence, OD600, single point; AID 720706, 2013; actives 1.6% (n = 350,000); GFP signal change (wild-type ribosome), % (no concentration beside the values); E. coli WT GFP vs humanized-ribosome RFP mutants, 24 h; stronger effect = lower value; DMSO median 0, no signal -100;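 active means significant combined selectivity score with lowered wild-type GFP, culture density cut under 30%, mutant RFP and density less affected; inactive means any of these conditions unmet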
ERAP1 inh – human ERAP1 aminopeptidase inhibitors, primary screen, biochemical, single point, plate reader; Endoplasmic reticulum aminopeptidase 1 (Homo sapiens), Q9NZ08; recombinant ERAP1, Leu-AMC fluorescence, 60 min; inhibition, % at 10.7 µM; actives 0.15% (n = 340,000);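 active means mean replicate inhibition of at least 30%, or all replicates individually reaching that 30% level; inactive means mean below 30% and not every replicate reaching it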
Target sequence (Q9NZ08 whole entry, looked up): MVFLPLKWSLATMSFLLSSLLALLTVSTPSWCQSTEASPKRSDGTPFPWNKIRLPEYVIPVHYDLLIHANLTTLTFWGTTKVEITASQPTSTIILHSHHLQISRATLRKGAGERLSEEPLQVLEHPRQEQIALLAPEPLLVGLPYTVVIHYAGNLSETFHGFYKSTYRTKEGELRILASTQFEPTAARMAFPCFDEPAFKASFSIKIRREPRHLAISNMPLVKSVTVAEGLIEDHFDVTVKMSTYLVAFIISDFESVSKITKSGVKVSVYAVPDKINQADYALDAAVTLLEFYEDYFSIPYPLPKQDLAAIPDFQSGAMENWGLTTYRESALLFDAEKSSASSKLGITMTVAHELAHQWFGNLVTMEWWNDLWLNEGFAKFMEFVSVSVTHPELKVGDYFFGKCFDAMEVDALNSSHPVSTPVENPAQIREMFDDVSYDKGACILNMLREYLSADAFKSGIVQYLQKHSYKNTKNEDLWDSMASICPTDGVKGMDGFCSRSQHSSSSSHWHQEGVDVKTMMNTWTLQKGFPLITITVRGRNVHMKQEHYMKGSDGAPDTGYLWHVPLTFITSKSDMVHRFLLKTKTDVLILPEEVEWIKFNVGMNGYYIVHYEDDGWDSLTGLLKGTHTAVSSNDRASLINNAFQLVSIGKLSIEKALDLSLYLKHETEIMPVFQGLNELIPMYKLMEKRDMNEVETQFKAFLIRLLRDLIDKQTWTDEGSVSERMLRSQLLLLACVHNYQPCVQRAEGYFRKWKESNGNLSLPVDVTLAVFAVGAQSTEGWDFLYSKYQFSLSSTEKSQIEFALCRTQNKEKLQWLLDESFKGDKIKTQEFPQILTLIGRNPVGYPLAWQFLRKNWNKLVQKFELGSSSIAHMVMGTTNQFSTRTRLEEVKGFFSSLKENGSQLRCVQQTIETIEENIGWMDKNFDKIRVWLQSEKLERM
ARNT-TACC3 inh – disruptors of ARNT/TACC3 protein interaction, primary screen, biochemical, AlphaScreen, single concentration | AlphaScreen His-ARNT PAS-B/GST-TACC3 binding, luminescence; TACC3 fragment carries E629A point mutation | inhibition, % at 9.99 µM | actives 0.66% (n = 390,000);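 active means mean inhibition of replicates at least 50% and at least half of replicates each reaching 50%; inconclusive means half or more replicates reach 50% but mean below 50%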
PvdQ acylase – P. aeruginosa PvdQ acylase inhibitors, primary screen, biochemical, fluorescence, plate reader and imaging, single point. inhibition, % at 10 µM. actives 0.063% (n = 340,000). PvdQ acylase [Pseudomonas aeruginosa LESB58]. AID 488965, 2010. purified PvdQ acylase; in the data active means inhibition above about 30%, passing the limit was not always enough; inconclusive means no clear call, values can overlap the other calls
CFTR F508del cor – F508del CFTR correction, initial screen, CFBE line, single point; AID 720511, 2013; CFBE cells, YFP halide quenching; stimulated with forskolin plus potentiator P3; % fluorescence drop versus neutral controls; actives 0.36% (n = 350,000); activity (quench increase), % at 7.58 µM;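 active means mean added fluorescence quench of at least 8% versus neutral control, with both replicates also reaching 8%; inconclusive means only one of the mean or replicate conditions met; inactive means mean below 8% and not both replicates reaching 8%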;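 further: cells transiently co-express mutant CFTR-F508del with the halide-sensitive YFP; corrector assay measuring rescue of mutant channel to the surface after 24 h compound exposure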
HepG2 tox – cytotoxicity in HepG2 cells, dose response, cytotoxicity control, cell-based, CellTiter-Glo luminescence, cherry-pick, set 4; shares compounds with rRNA inh HTS; activity change, negative = cytotoxicity, unspecified at 26 µM; HepG2 viability, ATP luminescence, 72 h; 30 tested, under 10 active;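 active means compounds whose fitted half-maximal signal-loss concentration is at most twice their highest valid dose; inconclusive means flat curve with 30 to 70% signal loss, or poor fit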
AID977621 – growth inhibition of wild-type GFP E. coli, dose response, H69 mutant RFP, cherry-pick. shares compounds with rRNA inh HTS. activity change, negative = inhibition at 50 µM. 1,900 tested, under 10 active. E. coli wild-type GFP strain growth, fluorescence, 24 h;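 active means Wild-type ribosome reporter drop at least double the humanized mutant ribosome reporter drop, growth loss under a set limit; inconclusive means no clear call, values can overlap the other calls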;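 further: wild-type GFP and H69 mutant RFP strains grown together 50/50 in each well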
AID977628 – E. coli growth inhibition, wild-type GFP versus h24 humanized RFP strain, dose response, h24 mutant RFP vs wild-type GFP, cherry-pick; 1,900 tested, under 10 active; activity change, negative = inhibition at 50 µM; E. coli WT GFP strain growth, fluorescence, 24 h; shares compounds with rRNA inh HTS; AID 977628, 2014;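 active means compound lowering the normal-ribosome reporter at least twice as much as the humanized-ribosome reporter, growth loss under a set limit; inconclusive means no clear call, values can overlap the other calls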;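 further: wild-type GFP and h24 humanized RFP strains co-cultured 1 to 1 per well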
Each line names hits and unclear results; the compound was inactive in the other large screens (follow-up assays come after a bar, where shown).

CN(C(=O)CN1C(=O)NC2(CCc3ccccc32)C1=O)C1CCCCC1 (stereo not given)	rRNA inh HTS -13.2 (no result: ARNT-TACC3 inh, PvdQ acylase) | AID977621 inconclusive | AID977628 inactive
O=C(Nc1ccncc1)c1ccc(S(=O)(=O)Nc2ccccc2)cc1	rRNA inh HTS -23 | AID977621 inactive | AID977628 inconclusive
COc1ccc2nc(SCC(=O)Nc3ccccc3)[nH]c2c1	rRNA inh HTS -20.3 (no result: CFTR F508del cor) | AID977621 inactive
CN1CCN(C(=O)c2cc3sc4ccccc4c3s2)CC1	rRNA inh HTS -24 | AID977628 inconclusive
O=C(CSc1nc2ccccc2[nH]1)Nc1ccccc1F	rRNA inh HTS -25.9 | AID977628 inconclusive
Cn1nc(C(=O)Nc2cccc(S(=O)(=O)N3CCCCC3)c2)c2ccccc2c1=O	rRNA inh HTS -17.1 | AID977621 inactive | AID977628 inactive
O=[N+]([O-])c1ccccc1Oc1ccc(Cl)c2cccnc12	rRNA inh HTS -29 | AID977621 inactive
Cc1ccc(-n2cc(CNCCN3CCOC3=O)c(-c3ccc(F)cc3)n2)cc1	rRNA inh HTS -18 | AID977621 inactive | AID977628 inconclusive
O=C(C[C@H]1CC[C@@H]2[C@H](COC[C@@H](O)CN2C(=O)c2cnccn2)O1)NCc1ccc(Oc2ccccc2)cc1	none (no result: PvdQ acylase)
CCNC(=O)C[C@@H]1CC[C@H]2[C@H](COc3ccc(NC(=O)Nc4cccc(OC)c4)cc3C(=O)N2C)O1	none (no result: ERAP1 inh, PvdQ acylase)
C/C=C/c1ccc2c(c1)O[C@H](CNC)[C@@H](C)CN([C@H](C)CO)S2(=O)=O	none (no result: ERAP1 inh, ARNT-TACC3 inh, PvdQ acylase)
COc1ccc(N(C)C(=O)Nc2ccc3nsnc3c2)cc1	none
COc1cccc(-c2ccc([C@@H]3[C@H](CO)N4CCCCN(S(=O)(=O)c5cccs5)C[C@@H]34)cc2)c1	rRNA inh HTS -46 (no result: PvdQ acylase) | AID977628 inconclusive
O=C(NCc1ccccc1Cl)c1ccc2c(c1)SC1=NS(=O)(=O)CCN12	rRNA inh HTS -20.3 (no result: ERAP1 inh) | AID977621 inactive | AID977628 inactive
CC1(Cc2ccccc2C#N)C(=O)Nc2cc(-c3ccccc3Cl)ccc21 (stereo not given)	rRNA inh HTS -11.1 (no result: ARNT-TACC3 inh, PvdQ acylase) | HepG2 tox inactive
COc1ccc2[nH]c3c(=O)n(CCCCC(=O)NCCC(C)C)c(=S)[nH]c3c2c1	rRNA inh HTS -25 | HepG2 tox inactive
O=C(C[C@H]1C[C@H]2c3cc(NC(=O)C4CCC4)ccc3O[C@H]2[C@@H](CO)O1)NCC(F)(F)F	none (no result: PvdQ acylase)
COc1ccccc1NC(=O)N1CCCCN2[C@H](CO)[C@@H](c3ccc(-c4ccccc4)cc3)[C@@H]2C1	none (no result: rRNA inh HTS, PvdQ acylase)
CCOC(=O)c1cc(OC(=O)c2ccccc2)n(-c2ccccc2)n1	none (no result: rRNA inh HTS, ERAP1 inh, CFTR F508del cor)
Cc1cc(SCC(=O)c2cccs2)n2nc(C)c(-c3ccc(Cl)cc3)c2n1	rRNA inh HTS -31 (no result: CFTR F508del cor) | AID977621 inactive | AID977628 inactive
COc1ccc(S(=O)(=O)Nc2cccc3c2O[C@@H](CN(C)C(=O)Nc2c(C)noc2C)[C@H](C)CN([C@H](C)CO)C3=O)cc1	none (no result: PvdQ acylase)
O=C(C[C@H]1CC[C@H](NS(=O)(=O)c2ccc(F)cc2)[C@@H](CO)O1)NC1CCC1	none (no result: PvdQ acylase)
COc1ccc(C(=O)NCC(c2ccco2)N2CCc3ccccc3C2)c(OC)c1 (stereo not given)	none (no result: ARNT-TACC3 inh, PvdQ acylase)
COc1ccc(/C=C/C(=O)Nc2cc(S(=O)(=O)N3CCCCC3)ccc2N2CCCCC2)cc1OC	none (no result: rRNA inh HTS, ERAP1 inh, ARNT-TACC3 inh, CFTR F508del cor)
COc1ccccc1N(C)S(=O)(=O)c1ccc(Cl)c(C(=O)NC2=NCCS2)c1	rRNA inh HTS -29.8 | AID977621 inactive | AID977628 inconclusive
CC(C)CC#Cc1ccc([C@@H]2[C@@H](CO)N3C(=O)CN(C(=O)Cc4ccccc4)C[C@@H]23)cc1	rRNA inh HTS -38 (no result: ARNT-TACC3 inh, PvdQ acylase) | AID977621 inactive | AID977628 inconclusive
CN1C(=O)c2cc(NC(=O)c3ccc(F)c(F)c3)ccc2OC[C@H]2O[C@@H](CC(=O)N[C@@H]3CCN(Cc4ccccc4)C3)CC[C@H]21	none (no result: PvdQ acylase, CFTR F508del cor)
CSc1ccccc1NC(=O)CN(c1cccc(C)c1)S(C)(=O)=O	rRNA inh HTS -20 | AID977621 inactive
O=C(CN1CC[n+]2c(-c3cccs3)csc21)c1ccc(-c2ccccc2)cc1	rRNA inh HTS -41 | AID977621 inactive | AID977628 inactive
O=C(CN(CCO)c1ccccc1)Nc1cccc(S(=O)(=O)N2CCCC2)c1	rRNA inh HTS -22.9 | AID977628 inconclusive
C[C@@H]1CCCCO[C@@H](CN(C)Cc2ccc3c(c2)OCO3)[C@@H](C)CN([C@@H](C)CO)C(=O)c2cc(NC(=O)CCC(F)(F)F)ccc2O1	none (no result: PvdQ acylase)
O=C(NCc1cccc(Cl)c1)c1ccc2c(c1)SC1=NS(=O)(=O)CCN12	none
CC(=O)c1ccccc1OCCOCCOCCOc1ccccc1C(C)=O	rRNA inh HTS -22 | AID977621 inactive | AID977628 inconclusive
Cc1cccc(-c2ccc([C@H]3[C@H]4CN(S(=O)(=O)c5ccccc5C)CCCCN4[C@H]3CO)cc2)c1	none (no result: PvdQ acylase) | AID977621 inactive | AID977628 inconclusive
C=CCSc1cc(C)nc2c(-c3ccc(Cl)cc3)c(C)nn12	none
CN(c1ccccc1)S(=O)(=O)c1ccc(Cl)c(C(=O)NC2=NCCS2)c1	none
CNC[C@@H]1OCCCC[C@H](C)Oc2ccc(NC(=O)Nc3c(C)noc3C)cc2C(=O)N([C@@H](C)CO)C[C@H]1C	none (no result: PvdQ acylase)
COC(=O)N[C@H]1CC=C[C@@H]1Cc1cccc(Oc2ccccc2)c1	none (no result: ARNT-TACC3 inh, PvdQ acylase)
COCCCNc1ccn2nc(-c3ccccc3)cc2n1	rRNA inh HTS -19.5 (no result: ARNT-TACC3 inh, PvdQ acylase) | AID977621 inactive
Cc1ccc2nc(SCC(=O)Nc3c(F)cccc3F)[nH]c2c1	rRNA inh HTS -22.2 | AID977628 inconclusive
C[C@@H]1CN([C@H](C)CO)S(=O)(=O)c2ccc(-c3ccc(C#N)cc3)cc2O[C@@H]1CN(C)Cc1cccc(F)c1	none (no result: PvdQ acylase)
CN(C(=O)COc1ccccc1C(=O)NCCOc1ccccc1)c1ccccc1	rRNA inh HTS -19 (no result: CFTR F508del cor) | AID977621 inactive
O=C(NNC(=O)c1cccc2ccccc12)c1ccc(Br)cc1	none (no result: CFTR F508del cor)
Cc1ccc(-c2ccc3c(c2)O[C@H](CN(C)C(=O)Nc2ccc(F)cc2)[C@H](C)CN([C@H](C)CO)S3(=O)=O)cc1	none (no result: PvdQ acylase)
